# From PubChem
# Rows were chosen to be rich in hits. Some 0.44% of all compounds tested hit in one or more screens of this group.
# RmlC RmlD mix: RmlC and RmlD coupled enzyme inhibitors, primary screen, biochemical, 384-well, compound mixtures, retest | RmlC/RmlD coupled enzyme inhibition, 384-well mixture HTS | inhibition, % at 5.5 µM | hit rate 0.39% among 110,000 | AID 1532, 2009; in the data active = inhibition above about 30%, passing the limit was not always enough
# YopH PTP inh: YopH tyrosine phosphatase inhibitors, primary screen, biochemical, fluorescence Ex485/Em525; YopH tyrosine phosphatase [Yersinia enterocolitica]; inhibition, % (no concentration beside the values); hit rate 0.16% among 140,000; in the data active = inhibition above about 50%
# RmlCD artifact: counter-screen for RmlC/RmlD inhibitors: fluorescence artifact, dose response, artefact control, biochemical; AID 1696, 2009; RmlC/RmlD assay fluorescence artifact counter-screen; calls only; shares compounds with RmlC RmlD mix; hit rate 96% among 360; call rule not given here;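 also: compound alone with no enzyme and no substrates present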
# * hit, by the source's call; . = no result shown; + = active, no number.
SMILES,RmlC RmlD mix,YopH PTP inh,others
Cc1ccc(CN2CC(C(=O)Nc3cccc(S(=O)(=O)N4CCCCC4)c3)CC2=O)cc1 (stereo not given),.,-3,
Cc1ccc(Cn2c(C(C)Nc3nc(C)cs3)nc3cc(Cl)c(Cl)cc32)cc1 (stereo not given),9,.,
CC(C)(C)c1cc(C(=O)Nc2ccccc2)ccn1,-21,-39,
C(=C/c1ccnc2nc(SC/C=C/c3ccccc3)nn12)/c1ccccc1,6,-24,
COc1ccc2cc3cc(C(=O)NC(C)C)oc3nc2c1,96*,-1,RmlCD artifact=+
COc1ccc(C(=O)OC/C(O)=C(\C#N)c2nc3ccccc3[nH]2)cc1S(=O)(=O)N1CCOCC1,.,-31,
CCCNC(=O)N1C2=NC(C(=O)OC)=C(C(=O)OC)[C@@H]3N(Cc4ccccc4)c4ccccc4[C@]23C[C@H]1CO,-1,.,
Cc1cc(=O)oc2c(CN3CCC(C)CC3)c(O)c(Cl)cc12,149*,2,RmlCD artifact=+
CCCn1c(=N)c(C(=O)NCC2CCCO2)cc2c(=O)n3cccc(C)c3nc21 (stereo not given),87*,-44,RmlCD artifact=+
CC(C)CNC(=O)c1ccccc1NC(=O)c1ccccc1N(C)S(=O)(=O)c1ccccc1,.,-20,
CC12CCC(c3n[nH]c(=S)nc31)C2(C)C (stereo not given),.,6,
CC1OC23CCCCC2C(C#N)(C(=N)O3)C1(C#N)C#N (stereo not given),2,-37,
CCOc1cc(/C=N/Nc2nc(-c3cccc(S(=O)(=O)N4CCCC4)c3)cs2)ccc1O,.,-21,
C=CCn1c(-c2cc(OC)c(OC)c(OC)c2)n[nH]c1=S,3,2,
O=C(CNC(=O)c1cccs1)c1ccc(F)cc1,-11,-11,
CC(C)Cn1c(N)c(C(=O)COC(=O)CC23CC4CC(CC(C4)C2)C3)c(=O)n(C)c1=O,2,-15,
CCCCNc1c(NC(C)=O)c(=O)oc2ccccc12,.,-18,
COCCn1nnnc1CN1CCC(C)CC1,-13,-26,
CS(=O)(=O)N(CC(=O)N/N=C/c1cccs1)c1cccc(Cl)c1Cl,0,-17,
COc1ccccc1Oc1c(C)oc2c(CN3CCN(CCO)CC3)c(O)ccc2c1=O,.,1,
CNC(=O)c1ccc(-c2ccc(OC)cc2)s1,85*,-3,RmlCD artifact=+
N#Cc1ccccc1Cn1cc(C#N)c2ccccc21,-9,51*,
O=C(COC(=O)c1cc(-c2cccc3ccccc23)nc2ccccc12)NC1CCS(=O)(=O)C1 (stereo not given),.,-31,
COC(=O)Cc1c(C)c2ccc(OC(=O)c3ccccc3)cc2oc1=O,64*,-3,RmlCD artifact=+
CN(C)c1ccc(-c2noc(C3CCN(S(=O)(=O)c4cccc(Cl)c4)CC3)n2)cc1,6,-32,
SMILES,RmlC RmlD mix,YopH PTP inh,others
Cn1c(=O)[nH]c(=O)c2[nH]c(N(Cc3ccccc3)Cc3ccccc3)nc21,-4,-46,
O=C(NC(=S)NCc1ccccc1)c1ccc2c(c1)OCO2,.,-16,
Cc1ccc(NC(=O)CN(Cc2ccccc2)S(C)(=O)=O)cc1C,8,-1,
CCOC(=O)c1oc2ccccc2c1CSc1nnnn1-c1ccc(OC)cc1,5,4,
COc1ccc2nc3oc(C(=O)N4CCC(C(N)=O)CC4)cc3cc2c1,34*,-56,
COCCn1c(=N)c(C(=O)NCCc2ccccc2)cc2c(=O)n3cccc(C)c3nc21,58*,2,RmlCD artifact=+
Cc1nn(-c2ccc(F)cc2)c2sc(C(=O)OC3CCOC3=O)cc12 (stereo not given),47*,-5,RmlCD artifact=+
Cc1cc(C)c2c(n1)nn1c(NCCCN(C)C)cc(C)nc21,86*,-37,RmlCD artifact=+
CN(C(=O)c1ccncc1)c1nnc(-c2ccccn2)s1,108*,-43,RmlCD artifact=+
O=C(c1coc(=O)c(Br)c1)N1CCCc2ccccc21,30,-13,
COCCNC(=O)c1c(N)n(Cc2ccco2)c2nc3ccccc3nc12,19,-11,
CC(C)(C)N1C(=O)Cc2c1nc(N)c1c(N)nc(N3CCCCC3CO)c(C#N)c21 (stereo not given),35*,-34,RmlCD artifact=+
CCCc1cc(=O)oc2c(CN3CCCC3)c(O)ccc12,99*,-29,RmlCD artifact=+
CCc1c(C)c2cc(Cl)c(O)c(CN(CC)CC)c2oc1=O,106*,15,RmlCD artifact=+
O=C(c1cc([N+](=O)[O-])ccc1Cl)N1c2ccccc2Sc2ccccc21,.,-24,
COC(=O)C1=C[C@@H](C(=O)OC)[C@@H]2C3=C(C(=O)[C@@]2(C)NC(=O)c2ccccc2)[C@H](C)n2c(=O)n(C)c(=O)n2[C@@H]3C1,12,.,
Cc1cccn2c(=O)c3cc(C(=O)NCc4ccco4)c(=N)n(CCOCCO)c3nc12,17,-35,
CN(C(=O)c1ccncc1)c1nnc(-c2cccnc2)s1,.,5,
Fc1ccc(Nc2ccnc(Nc3ccc(F)cc3)n2)cc1,.,-18,
COc1ccc(COCC(O)CN2CC(C)OC(C)C2)cc1OC (stereo not given),-8,-25,
